Screening results deposited in PubChem BioAssay by Johns Hopkins Ion Channel Center.
KCNQ2 block = rat KCNQ2 potassium channel inhibitors, primary screen, cell-based, CHO-K1, FluxOR thallium flux, B-score; 20 min; active compounds read low; actives 1.1% (n = 310,000); Potassium voltage-gated channel subfamily KQT member 2 (Rattus norvegicus), O88943; B-score at 10 µM;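 active means fluorescence ratio B-score at most minus 3 library SDs, with starting brightness B-score within 2 library SDs, cut at about -5.5 in these data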
KCNQ2 pot = potentiators of rat KCNQ2 potassium channel; B-score at 10 µM; actives 0.54% (n = 310,000); CHO-K1 KCNQ2, FluxOR thallium flux fluorescence; active compounds read high; Potassium voltage-gated channel subfamily KQT member 2 (Rattus norvegicus), O88943; AID 2239, 2010;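 active means fluorescence ratio B-score at least 3 SD of library B-scores, with initial fluorescence B-score within 3 of them, cut at about 5.3 in these data; same plate scores as AID 2156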;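 further: B-score of peak minus minimum over baseline fluorescence ratio after K+ and Tl+ stimulus; positive B-score means potentiation of KCNQ2 with more thallium influx and brighter signal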
KCNQ2 block conf = rat KCNQ2 potassium channel inhibitors, confirmation, cell-based, thallium flux; activity change, negative = inhibition, % at 10 µM; KCNQ2-expressing cells, inhibition; active compounds read low; actives 57% (n = 1,000); shares compounds with KCNQ2 block;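 further: 0% = vehicle wells and values are ratio percent relative to vehicle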
KCNQ1 spec = human KCNQ1 channel inhibition, counter-screen for KCNQ2 inhibitor project, cell-based, FluxOR thallium flux. AID 493026, 2011. shares compounds with KCNQ2 block. KCNQ1-expressing cells, FluxOR thallium flux fluorescence; active compounds read low. activity change, negative = inhibition, % at 10 µM. actives 15% (n = 1,000);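 active means activity change at least 3 SD of negative controls below their mean in both duplicate wells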;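 further: CHO cells stably transfected with KCNQ1 and depolarized by potassium stimulus; peak minus minimum fluorescence over baseline after thallium addition; 0% = vehicle negative control and -100% = blank without thallium stimulus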
Target sequence (P51787 whole entry, looked up): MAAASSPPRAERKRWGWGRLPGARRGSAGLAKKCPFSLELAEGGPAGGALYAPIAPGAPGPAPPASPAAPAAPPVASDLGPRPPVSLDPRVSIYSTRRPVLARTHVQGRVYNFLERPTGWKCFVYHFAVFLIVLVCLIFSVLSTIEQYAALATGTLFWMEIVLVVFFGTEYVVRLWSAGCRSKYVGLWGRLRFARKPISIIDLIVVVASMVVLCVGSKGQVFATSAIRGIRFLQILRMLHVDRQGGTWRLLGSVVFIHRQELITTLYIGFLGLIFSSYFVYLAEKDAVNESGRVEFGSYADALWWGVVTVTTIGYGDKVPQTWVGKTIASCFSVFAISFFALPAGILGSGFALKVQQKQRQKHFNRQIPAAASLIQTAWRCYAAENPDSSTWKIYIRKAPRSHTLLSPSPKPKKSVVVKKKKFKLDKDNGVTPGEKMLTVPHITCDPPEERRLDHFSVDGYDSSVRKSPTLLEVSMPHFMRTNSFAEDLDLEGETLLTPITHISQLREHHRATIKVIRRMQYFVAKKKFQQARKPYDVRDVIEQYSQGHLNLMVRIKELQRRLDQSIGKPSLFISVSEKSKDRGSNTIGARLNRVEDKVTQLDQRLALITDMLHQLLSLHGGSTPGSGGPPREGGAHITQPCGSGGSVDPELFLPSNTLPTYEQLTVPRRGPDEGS
CHO parental ctr = thallium flux change in parental CHO cells, counter-screen for KCNQ2 inhibitor project; shares compounds with KCNQ2 block; active compounds read low; activity change, % at 10 µM; actives 14% (n = 1,000);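 further: 0% = vehicle negative controls with stimulus buffer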
KCNQ2 patch conf = rat KCNQ2 channel inhibitors, confirmation, cell-based, automated patch clamp, single concentration. shares compounds with KCNQ2 block. KCNQ2-expressing cells, automated patch clamp current. calls only at 10 µM. actives 49% (n = 550). AID 588531, 2011
Starred values were filed as active, the others as inactive; i = inactive; . = no result shown; + = active, no number. Rows were chosen to be rich in hits. Some 1.6% of all compounds tested hit in one or more screens of this group. Unless noted, how the calls were made is not given here.

SMILES	KCNQ2 block	KCNQ2 pot	KCNQ2 block conf	KCNQ1 spec	CHO parental ctr	others
Cc1ccc(C(C(=O)NCc2ccc(F)cc2)N(C(=O)c2csnn2)C2CC2)cc1 (configuration not stated)	i	.	.	.	.
COC(=O)[C@@H](NC(=O)NC1CCCc2ccccc21)C(C)C (some centres not stated)	-7.18*	-7.18	i	i	i
N/C(=N\OC(=O)CC1CCCCC1)c1ccc([N+](=O)[O-])cc1	i	.	.	.	.
CCOc1ccc(C(=O)NC(=S)Nc2ccc(NC(=O)c3ccco3)c(C)c2)cc1[N+](=O)[O-]	i	0.53	.	.	.
CCc1ccc2c(CN3CCN(S(=O)(=O)c4ccc5c(c4)OCCO5)CC3)cc(=O)oc2c1	i	0.46	.	.	.
CCC(C(=O)O)n1nnc(-c2ccc(OCc3ccccc3)c(OC)c2)n1 (configuration not stated)	i	0.39	.	.	.
Cc1nn(C(C)C(=O)NCc2ccccc2Cl)c(=O)c2c1sc1ccccc12 (configuration not stated)	-7.8*	-7.8	-31.5%*	i	i	KCNQ2 patch conf=+
CCOC(=O)CNc1c(-c2ccc(OC)cc2)nc2ccc(Cl)cn12	-8.94*	-8.94	-28.0%*	i	i	KCNQ2 patch conf=+
Cc1ccc(C(=O)C(C)OC(=O)Cn2[nH]c(=O)c3ccccc3c2=O)cc1C (configuration not stated)	i	.	.	.	.
COc1ccc(CC(NC(C)=O)C(=O)NC2CCN(S(=O)(=O)c3ccc(NC(C)=O)cc3)CC2)c(OC)c1 (configuration not stated)	i	.	.	.	.
COc1cccc(C(=O)NC(=S)Nc2ccccc2N2CCOCC2)c1	-8.67*	-8.67	-29.0%*	i	i	KCNQ2 patch conf=+
CCN(Cc1ccccc1)S(=O)(=O)c1cc(C(=O)NCC2CCCCC2)ccc1OC	i	.	.	.	.
COc1ccc(Cn2c(=O)[nH]c3cc(C(=O)N4CCN(Cc5ccccc5)CC4)ccc3c2=O)cc1	i	.	.	.	.
CCOC(=O)c1c(-c2cccs2)csc1NC(=O)COC(=O)c1c(C)noc1C	-10.1*	-10.1	-24.0%*	i	i	KCNQ2 patch conf=i
O=C(Nc1ccccc1)N1N=C(c2ccc(F)cc2)CC1c1ccc(F)cc1 (configuration not stated)	-6.72*	-6.72	i	i	i
Cc1ccccc1NC(=O)c1ccccc1N(C)S(=O)(=O)c1ccccc1	-7.63*	-7.63	-20.5%*	i	i	KCNQ2 patch conf=+
c1ccc(OCCOCCN2CCc3ccccc3C2)cc1	i	0.27	.	.	.
Cc1cc(Oc2ccc(N)cn2)cc(C)c1Cl	i	0.02	.	.	.
CCN(c1ccc(OC)cc1)S(=O)(=O)N1CCCC(C(=O)NCc2ccccc2Br)C1 (configuration not stated)	-10.1*	-10.1	i	i	i
CCC(C(=O)Nc1ccccc1N1CCCC1)c1ccccc1 (configuration not stated)	-7.23*	-7.23	-35.5%*	i	i	KCNQ2 patch conf=+
CC(=O)Nc1sc2c(c1C#N)CCC(C)C2 (configuration not stated)	i	1.82	.	.	.
Cc1cccc2c(C(=O)Nc3ccc(Br)cc3)cc(-c3ccccn3)nc12	i	0.05	.	.	.
Cc1ccc(CNS(=O)(=O)c2ccc(-n3cnnn3)c(C)c2)cc1	i	0.38	.	.	.
C=C1SC(Nc2c(C)cc(C)cc2C)=NC12CCCCC2	-7.62*	-7.62	-27.5%*	i	i	KCNQ2 patch conf=i
COc1ccccc1CNC(=O)C1CCN(Cc2nc(-c3cccc(Cl)c3)oc2C)CC1	-7.78*	-7.78	i	i	i
SMILES	KCNQ2 block	KCNQ2 pot	KCNQ2 block conf	KCNQ1 spec	CHO parental ctr	others
O=C(c1cnn2c(-c3ccccc3)cc(-c3ccccc3)nc12)N1CCN(Cc2ccccc2)CC1	-8.93*	-8.93	-28.0%*	i	i	KCNQ2 patch conf=i
Cc1ccc(-c2noc(CN(C)C(=O)c3ccc(Br)o3)n2)cc1	i	.	.	.	.
Cc1cccc(C)c1NC(=O)CN(C)C(=O)Cn1c(=O)cnc2ccccc21	i	.	.	.	.
COc1ccc(CNC(=O)CN(C(=O)c2snc(C(N)=O)c2N)c2ccccc2F)cc1	i	.	.	.	.
CCOC(=O)C1CCCN(S(=O)(=O)CCNC(=O)c2ccc3c(c2)OCO3)C1 (configuration not stated)	i	1.99	.	.	.
COc1cc(NC(=O)c2cc3nc(-c4ccccc4)cc(-c4ccccc4)n3n2)cc(OC)c1OC	-7.11*	-7.11	i	i	i
COc1ccccc1NC(=O)c1cc(-c2ccc(C)o2)nc2ccccc12	-8.09*	-8.09	-34.0%*	i	i	KCNQ2 patch conf=+
CC(C)Cn1c(SCC(=O)Nc2cc(Cl)c(Cl)cc2Cl)nc(O)cc1=O	i	.	.	.	.
O=C(Cc1cccc(C(F)(F)F)c1)OCN1C(=O)c2ccccc2C1=O	i	0.41	.	.	.
COc1ccc(CNn2c(-c3cccc(C)c3)nc3ccccc3c2=O)cc1OC	i	.	.	.	.
CC1CCN(CCOc2ccc(OCc3ccccc3)cc2)CC1	i	0.45	.	.	.
Cc1cccc(C)c1OCC(O)CN(Cc1ccccc1O)C1CCCCC1 (configuration not stated)	-8.39*	-8.39	-41.0%*	-43.0%*	-35.5%*	KCNQ2 patch conf=+
Brc1ccc(C[n+]2ccccc2)cc1	i	.	.	.	.
Cc1ccc(NC(=O)COC(=O)/C=C/c2c(C)nn(-c3ccc(F)cc3)c2Cl)cc1F	i	.	.	.	.
O=C(N/N=C/c1ccc(OCc2ccccc2)cc1)c1ccco1	i	0.07	.	.	.
Cc1cc(C(=O)C(C)OC(=O)c2cnccn2)c(C)n1-c1ccccc1 (configuration not stated)	i	.	.	.	.
COc1ccc(C=Nc2ccc3[nH]ncc3c2)c(O)c1	i	.	.	.	.
O=C(CSc1nnc(-c2ccccn2)n1Cc1ccco1)c1ccc(Cl)cc1	i	.	.	.	.
O=C(c1ccccc1)c1ccc(OCCn2cnc3ccccc3c2=O)cc1	i	0.19	.	.	.
O=C(COc1ccccc1)NCC(c1ccco1)N1CCN(c2ccccc2)CC1 (configuration not stated)	i	.	.	.	.
C[C@@H](NCCc1ccc(O)cc1)[C@@H](O)c1ccc(O)cc1	i	0.08	.	.	.
Cc1ccc(CCNC(=O)C2CCCN(S(=O)(=O)N3CC(C)CC(C)C3)C2)cc1 (configuration not stated)	i	.	.	.	.
N/C(=N\OC(=O)CCC1CCCCC1)c1ccc([N+](=O)[O-])cc1	i	0.03	.	.	.
CCOc1ccc(NC(=O)CN(C)C(=O)CCCOc2ccc(Cl)c(C)c2)cc1OCC	i	.	.	.	.
COc1ccc(CNC(=S)Nc2ccccc2-c2ccccc2)cc1	-7.63*	-7.63	-32.0%*	i	i	KCNQ2 patch conf=+
Cc1ccccc1CSc1nnc(-c2ccncc2)n1C	i	.	.	.	.
CS(=O)(=O)Nc1ccc(C2=NN(C(=O)CCCC(=O)O)C(c3cccs3)C2)cc1 (configuration not stated)	i	.	.	.	.
CSCCC(NC(=O)c1ccco1)C(=O)N1CCN(Cc2ccccc2)CC1 (configuration not stated)	i	0.72	.	.	.
c1ccc(C(NCCNC(c2ccccc2)c2ccccc2)c2ccccc2)cc1	-7.23*	-7.23	-28.5%*	i	i	KCNQ2 patch conf=i
